# Only a selection was taken, and the strongest signals are over-represented in it overall.
# B1: PX14375F-bfa-539-21-539 (Bacteroides fragilis) (protein)
# chain: EDFLQKDPPSSPSQSVFWQKKSDFESALAGTYSVMYSGVFSQIMPCLDGLTDNAIVQHSEGTYGWAKTIAQGDLTPNQGGFVTDIYGNCYKGIARVHILMEQLDQYTGSDISADEKKFMLAQCKALRGYFYSWLYQCYKEVPVVTQSLDLNTMYQPKATRAEVLNRVMTDYDEAISELPDKLYSDSQTSGRFTVSAVKALKARILLFDAYDSNGKAISSKMEEVLTLLQSIKGYSLAARVRDNFISEKQLASPEIMFSVRFLRPNLTHSMDLYYGAWAVLDPTRNMVDAFECTDGKPWGESPLTVRPDESILYGNDDALKKAERAKMFMNRDRRLYESVNHSMMANFVDDGFKDEEVQVNESNNKGPTGFSALKYVQPTDVTPGYSTVSDADIVVLRYAHVLLMIAEAENEAHGATTTALNAINEVRTRSGQPAIEAGISQDDLRERIRNEWRIETCFEGLRYFQLKRWKLMDKRVNGVEDPAYPGYIKVYKPAFEFFPIPQSEIDKAGGVLKQDPAYE
# What was measured:
# Assay in all cases: glycan array binding signal (z-score within array); higher = stronger binding
# Settings in all cases: glycan notation: IUPAC condensed, linker removed
# [1] = biological target: GalNAc(b1-3)Gal(a1-4)Gal(b1-4)GlcNAc(b1-3)Gal(b1-4)Glc
# Procedure, shortened: (§1)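 Glycan array data were curated from 3228 arrays in the Consortium for Functional Glycomics database and kept only where the protein sequence was available. Glycan names were converted to IUPAC-condensed notation, and columns mapping to the same glycan were averaged. The binding signal is a within-array Z-score, averaged across arrays of the same protein sequence at different concentrations or buffers and across linkers. Negative Z-scores can be read as non-binding.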
# [2] = biological target: GalNAc(b1-4)Gal(b1-4)Glc
# Procedure, shortened: as §1
# [3] = biological target: GalNAc6S(b1-4)GlcNAc
# Procedure, shortened: as §1
# [4] = biological target: GlcNAc(a1-4)Gal(b1-4)GalNAc
# Procedure, shortened: as §1
# [5] = biological target: GlcNAc(a1-4)Gal(b1-4)GlcNAc
# Procedure, shortened: as §1
# [6] = biological target: GlcNAc(a1-4)Gal(b1-4)GlcNAc(b1-3)Gal(b1-4)GlcNAc(b1-3)Gal(b1-4)GlcNAc
# Procedure, shortened: as §1
# [7] = biological target: GlcNAc(b1-2)Man(a1-3)[GlcNAc(b1-2)Man(a1-6)]Man(b1-4)GlcNAc(b1-4)[Fuc(a1-6)]GlcNAc
# Procedure, shortened: as §1
# [8] = biological target: GlcNAc(b1-2)Man(a1-3)[GlcNAc(b1-4)][GlcNAc(b1-2)Man(a1-6)]Man(b1-4)GlcNAc(b1-4)[Fuc(a1-6)]GlcNAc
# Procedure, shortened: as §1
# [9] = biological target: Man(a1-3)[Man(a1-6)]Man(a1-6)[Man(a1-3)]Man(b1-4)GlcNAc(b1-4)GlcNAc
# Procedure, shortened: as §1
# [10] = biological target: Man(b1-4)GlcNAc
# Procedure, shortened: as §1
# [11] = biological target: Neu5Ac(a2-3)Gal(b1-3)GalNAc(b1-3)Gal(a1-4)Gal(b1-4)Glc
# Procedure, shortened: as §1
# [12] = biological target: Neu5Ac(a2-3)Gal(b1-4)GlcNAc(b1-2)Man(a1-3)[GlcNAc(b1-4)][Neu5Ac(a2-3)Gal(b1-4)GlcNAc(b1-2)Man(a1-6)]Man(b1-4)GlcNAc(b1-4)GlcNAc
# Procedure, shortened: as §1
# [13] = biological target: Neu5Ac(a2-3)Gal(b1-4)GlcNAc(b1-3)Gal(b1-4)GlcNAc(b1-3)Gal(b1-4)GlcNAc(b1-2)Man(a1-3)[Neu5Ac(a2-3)Gal(b1-4)GlcNAc(b1-3)Gal(b1-4)GlcNAc(b1-3)Gal(b1-4)GlcNAc(b1-2)Man(a1-6)]GalNAc
# Procedure, shortened: as §1
# [14] = biological target: Neu5Ac(a2-3)Gal(b1-4)GlcNAc(b1-3)[Neu5Ac(a2-3)Gal(b1-4)GlcNAc(b1-6)]GalNAc
# Procedure, shortened: as §1
# [15] = biological target: Neu5Ac(a2-3)GalNAc
# Procedure, shortened: as §1
# [16] = biological target: Neu5Ac(a2-3)[GalNAc(b1-4)]Gal(b1-4)GlcNAc
# Procedure, shortened: as §1
# [17] = biological target: Neu5Ac(a2-6)Gal(b1-4)GlcNAc(b1-2)Man(a1-3)[Man(a1-6)]Man(b1-4)GlcNAc(b1-4)GlcNAc
# Procedure, shortened: as §1
# [18] = biological target: Neu5Ac(a2-6)Gal(b1-4)GlcNAc(b1-2)Man(a1-6)[Man(a1-3)]Man(b1-4)GlcNAc(b1-4)GlcNAc
# Procedure, shortened: as §1
# [19] = biological target: Neu5Ac(a2-6)Gal(b1-4)GlcNAc(b1-2)[Neu5Ac(a2-6)Gal(b1-4)GlcNAc(b1-4)]Man(a1-3)[GlcNAc(b1-4)][Neu5Ac(a2-6)Gal(b1-4)GlcNAc(b1-4)Man(a1-6)]Man(b1-4)GlcNAc(b1-4)GlcNAc
# Procedure, shortened: as §1
# [20] = biological target: Neu5Ac(a2-6)Gal(b1-4)GlcNAc(b1-3)Gal(b1-4)GlcNAc(b1-3)Gal(b1-4)GlcNAc(b1-2)Man(a1-3)[Neu5Ac(a2-6)Gal(b1-4)GlcNAc(b1-3)Gal(b1-4)GlcNAc(b1-3)Gal(b1-4)GlcNAc(b1-2)Man(a1-6)]GalNAc
# Procedure, shortened: as §1
# [21] = biological target: Neu5Ac(a2-6)Gal(b1-4)GlcNAc(b1-3)Gal(b1-4)GlcNAc(b1-6)[Gal(b1-3)]GalNAc
# Procedure, shortened: as §1
# [22] = biological target: Neu5Ac(a2-6)Gal(b1-4)GlcNAc(b1-3)Gal(b1-4)[Fuc(a1-3)]GlcNAc(b1-3)Gal(b1-4)[Fuc(a1-3)]GlcNAc
# Procedure, shortened: as §1
# [23] = biological target: Neu5Ac(a2-6)Gal(b1-4)GlcNAc(b1-3)GalNAc
# Procedure, shortened: as §1
# [24] = biological target: Neu5Ac(a2-6)GlcNAc(b1-4)GlcNAc(b1-4)GlcNAc
# Procedure, shortened: as §1
# [25] = biological target: Neu5Ac(a2-8)Neu5Ac
# Procedure, shortened: as §1
# [26] = biological target: Neu5Ac(a2-8)Neu5Gc(a2-3)Gal(b1-4)GlcNAc
# Procedure, shortened: as §1
# [27] = biological target: Neu5Gc(a2-3)Gal(b1-4)GlcNAc
# Procedure, shortened: as §1
binder,measurement,setting,value
B1,glycan array binding signal (z-score),[1],-0.311
same,glycan array binding signal (z-score),[2],0.504
same,glycan array binding signal (z-score),[3],-0.468
same,glycan array binding signal (z-score),[4],-0.334
same,glycan array binding signal (z-score),[5],0.011
same,glycan array binding signal (z-score),[6],-0.081
same,glycan array binding signal (z-score),[7],-0.47
same,glycan array binding signal (z-score),[8],-0.471
same,glycan array binding signal (z-score),[9],-0.28
same,glycan array binding signal (z-score),[10],-0.448
same,glycan array binding signal (z-score),[11],-0.715
same,glycan array binding signal (z-score),[12],0.245
same,glycan array binding signal (z-score),[13],4.15
same,glycan array binding signal (z-score),[14],-0.205
same,glycan array binding signal (z-score),[15],-0.323
same,glycan array binding signal (z-score),[16],-0.459
same,glycan array binding signal (z-score),[17],-0.309
same,glycan array binding signal (z-score),[18],-0.518
same,glycan array binding signal (z-score),[19],-0.061
same,glycan array binding signal (z-score),[20],2.67
same,glycan array binding signal (z-score),[21],-0.919
same,glycan array binding signal (z-score),[22],-0.045
same,glycan array binding signal (z-score),[23],-0.096
same,glycan array binding signal (z-score),[24],-0.585
same,glycan array binding signal (z-score),[25],-0.05
same,glycan array binding signal (z-score),[26],15.8
same,glycan array binding signal (z-score),[27],-0.782

# — the supplement of paper PMC8728848
